{
  "source": "PubChem BioAssay (Tox21)",
  "note": "Inconclusive results are not listed. Values without a mark were called inactive. Active and inactive are the calls of the source. Calls come from the whole dose curve; as a rule, active = well fitted activation curve with a large enough effect in the repeat runs; inconclusive = weak or mixed curves; inactive = no such curve, though single readings can be large or run the other way. % is set by controls: 0 for no effect and ±100 for the full control effect; potency is the fitted concentration of half-maximal effect.",
  "data": [
    {"target": "Aryl hydrocarbon receptor (Homo sapiens) (UniProt P35869)", "sequence (P35869 whole entry, looked up)": "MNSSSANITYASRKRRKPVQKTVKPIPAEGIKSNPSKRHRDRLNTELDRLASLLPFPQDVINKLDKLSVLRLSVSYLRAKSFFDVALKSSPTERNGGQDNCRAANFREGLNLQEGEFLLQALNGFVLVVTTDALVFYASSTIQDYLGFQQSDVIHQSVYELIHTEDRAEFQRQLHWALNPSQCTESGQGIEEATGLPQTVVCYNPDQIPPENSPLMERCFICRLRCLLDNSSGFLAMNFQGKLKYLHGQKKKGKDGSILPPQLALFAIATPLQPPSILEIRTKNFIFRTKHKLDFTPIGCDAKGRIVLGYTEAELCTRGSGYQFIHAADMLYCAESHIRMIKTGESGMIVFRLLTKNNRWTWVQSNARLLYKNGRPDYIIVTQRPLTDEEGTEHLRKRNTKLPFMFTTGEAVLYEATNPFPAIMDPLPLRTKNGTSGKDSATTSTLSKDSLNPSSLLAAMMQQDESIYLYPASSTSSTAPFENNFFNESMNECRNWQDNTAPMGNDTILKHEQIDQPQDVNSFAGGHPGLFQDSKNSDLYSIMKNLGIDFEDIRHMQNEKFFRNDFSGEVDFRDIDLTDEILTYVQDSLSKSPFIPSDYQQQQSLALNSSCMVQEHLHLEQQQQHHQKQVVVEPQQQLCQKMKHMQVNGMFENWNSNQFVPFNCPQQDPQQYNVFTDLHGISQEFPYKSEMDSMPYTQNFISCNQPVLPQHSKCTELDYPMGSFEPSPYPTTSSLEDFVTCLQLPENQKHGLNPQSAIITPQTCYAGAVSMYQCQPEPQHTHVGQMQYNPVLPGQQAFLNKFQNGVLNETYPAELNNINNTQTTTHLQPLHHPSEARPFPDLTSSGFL", "assay": "qHTS assay to identify small molecule that activate the aryl hydrocarbon receptor (AhR) signaling pathway (AID 743085); note: nearly all actives have a fitted effect of over 15% in size;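 for activation: HG2L7.5c1 human HepG2 liver cells with stably integrated DRE-driven firefly reporter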", "conditions": "HepG2 AhR-luc (HG2L7.5c1), luciferase, 24 h; series mostly up to 70.3 µM; activation: at the top concentration", "text": "U.S. Tox21 Program National Center for Advancing Translational Sciences [NCATS] NIH Chemical Genomics Center [NCGC] U.S. Environmental Protection Agency [EPA] National Institutes of Environmental Health Sciences [NIEHS] National Toxicology Program [NTP] U.S. Food and Drug Administration [FDA] Tox21 Assay overview: The Aryl hydrocarbon Receptor (AhR), a member of the family of basic helix-loop-helix transcription factors, is crucial to adaptive responses to environmental changes. AhR mediates cellular responses to environmental pollutants such as aromatic hydrocarbons through induction of phase I and II enzymes but also interacts with other nuclear receptor signaling pathways. A cell based HepG2-AhR-luc assay (HG2L7.5c1 cell line, developed by Dr. Michael S. Denison, University of California at Davis, was used to assess the activation of AhR. HepG2 (human hepatocellular carcinoma) cells were stably transfected with an Ah receptor-responsive firefly luciferase reporter gene plasmid containing 20 dioxin responsive elements and luciferase reporter gene. Increased luciferase activity can be used to identify the compounds that induce AhR activation.\nTox21 Assay Protocol Summary: 4000 cells in 5 uL/well were dispensed into white wall/solid bottom 1536-well plates using a Multidrop Combi (Thermo Fisher Scientific Inc., Waltham, MA) dispenser. After the assay plates were incubated at 37C for 5 h, 23 nL of compound or DMSO vehicle was transferred to the assay plates by a pintool station (Kalypsys, San Diego, CA). The plates were incubated at 37C for 24 hr. After 1 ul/well of CellTiter-Fluor reagent (Promega, Madison, WI) was added into the assay plates using a Flying Reagent Dispenser (FRD) (Aurora Discovery, CA), the assay plates were incubated at 37C for 30 min. The fluorescence intensity in the plates was measured using a ViewLux plate reader (PerkinElmer, Shelton, CT), followed by the addition of 4 uL of ONE-Glo Luciferase Assay reagent (Promega) using an FRD (Aurora Discovery). After the assay plates were incubated at room temperature for 30 min, luminescence intensity was measured using a ViewLux plate reader (Perkin Elmer).", "values": [
      {"smiles": "CN(C)C(=S)[S-].CN(C)C(=S)[S-].[Cu+2]", "activation": "-13.4% [at 32.5 µM]"},
      {"smiles": "Clc1ccc(C(Cl)(Cl)Cl)c(Cl)c1", "activation": "-0.836% [at 95 µM]"},
      {"smiles": "CC1(C)CN=C(NN=C(/C=C/c2ccc(C(F)(F)F)cc2)/C=C/c2ccc(C(F)(F)F)cc2)NC1", "Potency": "1.22 µM (active)"},
      {"smiles": "CN(C)S(=O)(=O)N(SC(F)(Cl)Cl)c1ccccc1", "activation": "-5.46%"},
      {"smiles": "CC(C)N1C(=O)N(c2ccccc2)CSC1=NC(C)(C)C", "activation": "0.918%"},
      {"smiles": "BrCBr", "activation": "-0.857% [at 95 µM]"},
      {"smiles": "C=CC(=O)OCC(COC(=O)C=C)(COC(=O)C=C)COC(=O)C=C", "activation": "-0.621%"},
      {"smiles": "O=S(=O)(c1ccc(Cl)cc1)c1ccc(Cl)cc1", "activation": "-3.59% [at 95 µM]"},
      {"smiles": "CCCOCC(=Nc1ccc(Cl)cc1C(F)(F)F)n1ccnc1", "activation": "-8.9%"},
      {"smiles": "C[C@@H]1CC[C@@]2(OC1)O[C@H]1[C@@H](O)[C@H]3[C@@H]4CC[C@H]5C[C@@H](O[C@@H]6O[C@H](CO)[C@H](O[C@@H]7O[C@H](CO)[C@@H](O)[C@H](O[C@@H]8OC[C@@H](O)[C@H](O)[C@H]8O)[C@H]7O[C@@H]7O[C@H](CO)[C@@H](O)[C@H](O[C@@H]8O[C@H](CO)[C@@H](O)[C@H](O)[C@H]8O)[C@H]7O)[C@H](O)[C@H]6O)[C@H](O)C[C@]5(C)[C@H]4CC[C@]3(C)[C@H]1[C@@H]2C", "activation": "-13% [at 95 µM]"},
      {"smiles": "CC(=O)Nc1ccc2c(c1)Cc1ccccc1-2", "Potency": "55.3 µM (active)"},
      {"smiles": "CC(C)CC(C)(c1ccc(O)cc1)c1ccc(O)cc1", "Potency": "inactive"},
      {"smiles": "COC12CC[C@@]3(C[C@@H]1C(C)(O)C(C)(C)C)[C@H]1Cc4ccc(O)c5c4[C@@]3(CCN1CC1CC1)[C@H]2O5", "note": "(stereo not given in full)", "activation": "-8.9%"},
      {"smiles": "c1ccc2c(c1)[nH]c1cnccc12", "Potency": "54.5 µM (active)"},
      {"smiles": "NNC(=O)c1ccccc1", "Potency": "15.8 µM (active)"},
      {"smiles": "Clc1ccc(C(c2ccccc2Cl)C(Cl)(Cl)Cl)cc1", "note": "(stereo not given)", "Potency": "inactive"},
      {"smiles": "CCN(CC)C(=S)[S-].CCN(CC)C(=S)[S-].[Zn+2]", "activation": "6.12%"},
      {"smiles": "ClCc1ccc(Cl)cc1Cl", "activation": "-0.655%"},
      {"smiles": "CC(=O)O[C@H]1CC[C@@]2(C)C(=CC[C@@H]3[C@@H]2CC[C@]2(C)C(=O)CC[C@@H]32)C1", "Potency": "inactive"},
      {"smiles": "CC1(C)[C@H](C(=O)O[C@H](C#N)c2cccc(Oc3ccccc3)c2)[C@@H]1/C=C(\\Cl)C(F)(F)F", "activation": "-1.33%"},
      {"smiles": "CC(C)(C)OO", "activation": "5.99%"},
      {"smiles": "Oc1ccc(C2(c3ccc(O)cc3)CCCCC2)cc1", "activation": "1.93%"},
      {"smiles": "CN(C)C(=S)S", "Potency": "inactive"},
      {"smiles": "CN(C)CCc1c[nH]c2ccc(O)cc12", "activation": "1.48%"},
      {"smiles": "CC(=O)[O-].[Tl+]", "activation": "-0.0309% [at 95 µM]"},
      {"smiles": "COc1cc(C=O)cc2c1[C@H](COC(N)=O)[C@]1(OC(C)=O)ON2C[C@H]2[C@@H]1N2C(C)=O", "activation": "-4.27%"},
      {"smiles": "CCOC(=O)OC1=C(c2cc(C)ccc2C)C(=O)NC12CCC(OC)CC2", "note": "(stereo not given)", "activation": "-0.81%"},
      {"smiles": "CCCCCCCCCCCCCN1CC(C)OC(C)C1", "note": "(stereo not given)", "activation": "-0.586%"},
      {"smiles": "O=C(NC(=O)c1c(F)cccc1F)Nc1cc(Cl)c(OC(F)(F)C(F)F)c(Cl)c1", "Potency": "0.137 µM (active)"},
      {"smiles": "CC(=O)[O-].CC(=O)[O-].O.O.[Cd+2]", "activation": "-4.01%"},
      {"smiles": "O=C(O)c1cc[c]([Hg][Cl])cc1", "activation": "1.29%"},
      {"smiles": "CC(C)(O)c1cnn2c(-c3ccc(F)c(-c4c(F)cccc4C#N)c3)cnc2n1", "activation": "6.23%"},
      {"smiles": "CC(C)C1CCC(Cc2ccc(Cl)cc2)C1(O)Cn1cncn1", "note": "(stereo not given)", "activation": "-3.5%"},
      {"smiles": "CC(=O)C(Cl)(Cl)Cl", "activation": "-3.5%"},
      {"smiles": "N#C/C=C/C#N", "activation": "-1.13% [at 95 µM]"},
      {"smiles": "CCCCCCCCCCCCBr", "activation": "-0.627%"},
      {"smiles": "O=c1oc2ccccc2c(O)c1Cc1c(O)c2ccccc2oc1=O", "activation": "7.88% [at 32.5 µM]"},
      {"smiles": "COc1ccc(/C(=C/C(=O)N2CCOCC2)c2ccc(Cl)cc2)cc1OC", "activation": "-0.843%"},
      {"smiles": "CC[C@H](C)[C@H]1O[C@]2(C=C[C@@H]1C)C[C@@H]1C[C@@H](C/C=C(\\C)[C@@H](O[C@H]3C[C@H](OC)[C@@H](O[C@H]4C[C@H](OC)[C@@H](O)[C@H](C)O4)[C@H](C)O3)[C@@H](C)/C=C/C=C3\\CO[C@@H]4[C@H](O)C(C)=C[C@@H](C(=O)O1)[C@]34O)O2", "Potency": "inactive"},
      {"smiles": "CCOC(=O)C1(c2ccccc2)CCN(CCC(C#N)(c2ccccc2)c2ccccc2)CC1", "activation": "-2.5% [at 95 µM]"}
    ]}
  ]
}
